Screening results as filed in PubChem.
In the library only some 10% were active in any assay of this set; here they are far more common.
FLuc inh-1 = Firefly luciferase inhibition profiling of diverse chemical library using quantitative high-throughput screening | Luciferin 4-monooxygenase (Photinus pyralis), P08659 | purified P. pyralis luciferase, luminescence, biochemical | Potency, µM (doses to about 115 µM), usual class: inhibitors | actives 2.5% (n = 76,000); further: on the % scale 0 is the no-effect control and ±100 the full control effect; nearly all actives have a fitted effect of over 65% in size
Target sequence (P08659 whole entry, looked up): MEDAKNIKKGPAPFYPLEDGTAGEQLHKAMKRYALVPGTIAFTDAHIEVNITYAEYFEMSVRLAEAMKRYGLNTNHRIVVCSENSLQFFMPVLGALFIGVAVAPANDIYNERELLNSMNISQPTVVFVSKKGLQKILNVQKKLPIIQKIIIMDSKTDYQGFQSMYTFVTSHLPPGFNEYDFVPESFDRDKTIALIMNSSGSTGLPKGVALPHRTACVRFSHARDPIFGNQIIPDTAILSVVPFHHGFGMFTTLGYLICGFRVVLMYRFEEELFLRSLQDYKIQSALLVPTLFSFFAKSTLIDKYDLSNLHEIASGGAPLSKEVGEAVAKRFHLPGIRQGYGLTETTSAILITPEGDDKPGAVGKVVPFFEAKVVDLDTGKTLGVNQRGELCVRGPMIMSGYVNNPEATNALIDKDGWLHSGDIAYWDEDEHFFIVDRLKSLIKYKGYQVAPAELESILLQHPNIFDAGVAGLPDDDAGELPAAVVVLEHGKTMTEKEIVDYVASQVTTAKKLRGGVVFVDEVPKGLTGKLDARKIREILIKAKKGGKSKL
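FLuc 10nM, D-luciferin 10uM, ATP 10uM, Mg acetate 10mM, Tris acetate pH 7.5, Tween/BSA; cpd qHTS; enzyme added last; CCD luminescence.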
HEK cytotox = Cytotoxic Profiling in HEK 293 Cell Line of Diverse Libraries Using Quantitative High-Throughput Screening. HEK 293 viability, ATP luminescence (CellTiter-Glo), 48-72 h. Potency, µM (series often up to 115 µM), without a hit: top-dose activity change, negative = cytotoxicity, usual class: inhibitors. actives 6.6% (n = 94,000). AID 1345083, 2018; further: on the % scale 0 is the no-effect control and ±100 the full control effect; nearly all actives have a fitted effect of over 60% in size
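Pintool-delivered compounds were incubated with HEK 293 cells (250 cells/well) at 37 degree Celsius for 48 or 72 hr. ATP-dependent luminescence (CellTiter-Glo) then reported remaining viable cells.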
hNpr1 antagonist = Natriuretic polypeptide receptor (hNpr1) antagonism - Primary qHTS. HEK293 hNpr1 GloSensor cGMP, ANP-stimulated luminescence. AID 1347048, 2019. Potency, µM (titrated, usually from 46.3 µM), inactives show top-dose activity change, negative = inhibition, most hits filed as inhibitors. actives 1.6% (n = 76,000); calls by dose curve; further: on the % scale 0 is the no-effect control and ±100 the full control effect; nearly all actives have a fitted effect of over 60% in size
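HEK293 cells stably expressing human Npr1 and cGMP GloSensor pGS-40F, loaded 2 h with 2% GloSensor reagent, given compound 30 min at room temperature. Luminescence read before and 20 min after 0.1 nM hNppA.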
NIH3T3 tox = Cytotoxic Profiling in NIH 3T3 Cell Line of Diverse Libraries Using Quantitative High-Throughput Screening | Potency, µM (series often up to 96.7 µM), inactives show top-dose activity change, negative = cytotoxicity, most hits filed as inhibitors | NIH 3T3 viability, CellTiter-Glo ATP luminescence, 48-72 h | AID 1345082, 2018 | actives 4.3% (n = 94,000); further: on the % scale 0 is the no-effect control and ±100 the full control effect; nearly all actives have a fitted effect of over 55% in size
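First NIH 3T3 cells are plated at 400 cells/well; next compound is pinned in; then plates incubate 48 or 72 hr at 37 °C; finally CellTiter-Glo is added and luminescence read after 10 min.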
GPT2 inh = Primary qHTS assay for inhibitors of Glutamate pyruvate transaminase 2 (GPT2); Recombinant GPT2, coupled pyruvate oxidase/HRP Amplex Red fluorescence; Potency, µM (doses to about 57.7 µM), for inactives: top-dose activity change, negative = inhibition, actives largely listed as inhibitors; actives 0.25% (n = 100,000); AID 1671188, 2021; further: on the % scale 0 is the no-effect control and ±100 the full control effect; nearly all actives have a fitted effect of over 60% in size
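Recombinant GPT2 (10ng/uL) with 250uM a-KG and 2mM L-alanine, 30 min at room temperature, in HEPES pH 7.5 buffer. Pyruvate detected by pyruvate oxidase/HRP/Amplex Red fluorescence after 30 min in the dark; AOA (50uM) as positive control.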
FLuc SDR no ATP = Firefly luciferase (FLuc-C-HiBiT) SDR gain of signal screen - without ATP | shares compounds with FLuc inh-1 | Purified FLuc-C-HiBiT, Nano-Glo HiBiT luminescence, no ATP | Potency, µM (top dose mostly 32.7 µM), for inactives: at the top dose activation (signal gain), actives largely listed as activators | actives 7.8% (n = 1,300) | AID 1963318, 2024; further: nearly all actives have a fitted effect of over 55% in size
FLuc SDR ATP = Firefly luciferase (FLuc-C-HiBiT) SDR gain of signal screen - plus ATP; shares compounds with FLuc inh-1; purified FLuc-C-HiBiT + ATP, HiBiT complementation luminescence; Potency, µM (top dose mostly 32.7 µM), inactives show at the top dose activation (gain of signal), most hits filed as activators; actives 8.7% (n = 1,300); AID 1963319, 2024;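 further: signal reports ligand binding via conformational change of the enzyme rather than luciferase catalysis; % of control where 0% means no effect; nearly all actives have a fitted effect of over 55% in size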
FLuc inh-2 = Firefly luciferase (FLuc-C-HiBiT) enzymatic inhibition screen - Functional assay. actives 42% (n = 1,300). purified FLuc-C-HiBiT enzyme, luciferin luminescence. shares compounds with FLuc inh-1. Potency, µM (titrated, usually from 32.7 µM), inactives show top-dose activity change, negative = inhibition, most hits filed as inhibitors; further: on the % scale 0 is the no-effect control and ±100 the full control effect; nearly all actives have a fitted effect of over 70% in size
* hit, by the source's call; i = inactive; ? = inconclusive; nt = not tested or not shown; [ ] = another dose, or the depositor's remark. Unless noted, the call rests on the fitted dose curve; in most records, active means well fitted curve in the direction sought with a large enough effect; inconclusive means small, poorly fitted or top-dose-only effect, or another doubt; inactive means no such curve, though single readings can be large; an effect the other way counts as inactive or inconclusive. Potency means the concentration at half of the fitted maximal effect.

SMILES	FLuc inh-1	HEK cytotox	hNpr1 antagonist	NIH3T3 tox	GPT2 inh	FLuc SDR no ATP	FLuc SDR ATP	FLuc inh-2
COc1ccc(NC(=O)C2CCN(c3cc(C(F)(F)F)ncn3)CC2)cc1Cl	i	?	?	?	i	nt	nt	nt
O=C(Nc1ncc(-c2ccccc2)c2c1OCC2)c1ccccc1	5.6µM*	?	-23%[70.6 µM]	?	4%[88.5 µM]	16%[49.3 µM]	20%[49.3 µM]	?
O=C(c1cc(-c2ccc(F)cc2)nc2ccccc12)N1CCC(Cc2nncn2CC2CC2)CC1	13µM*	45µM*	-21%	?	i	?	21%	8.8µM*
Cc1ccc(N2C(=O)c3n[nH]c(C)c3C2c2ccc(Cl)cc2)cc1 (centres undefined)	nt	nt	nt	nt	nt	17%	12%	?
COc1cc(-c2noc(-c3nc(-c4ccccc4F)no3)n2)cc(OC)c1OC	i	9%	-3%	i	i	nt	nt	nt
COc1ccc(C(=O)Nc2cc(-c3nc4ccccc4s3)ccc2OC)cc1	nt	nt	nt	nt	nt	13%	10%	?
O=c1[nH]nc2n1CCCCC2	i	-10%	11%	-12%	i	13%	11%	-3%
O=C1c2cnc(-c3ccc(F)cc3)nc2OCCN1CC1CC1	nt	nt	nt	nt	nt	?	?	14µM*
Fc1ccc(Cc2cn3cc(-c4ccc(F)cc4)nc3s2)cc1	nt	nt	nt	nt	nt	?	?	0.88µM*
CCOc1ccc2c(n1)CCN(C(=O)c1ccncc1)C2	i	-2%	3%	-4%	i	nt	nt	nt
CCN1CCN(C(=O)c2nc3sccn3c2-c2ccc(OC)cc2)CC1	nt	3%	nt	-3%	3%	nt	nt	nt
Cc1cccc(C(=O)N2CCC(Cc3nc(C(C)C)no3)CC2)c1	i	?	-23%	?	i	nt	nt	nt
CCC(CC)COC(=O)[C@H](C)N[P@](=O)(OC[C@H]1O[C@@](C#N)(c2ccc3c(N)ncnn23)[C@H](O)[C@@H]1O)Oc1ccccc1	nt	nt	nt	nt	nt	7%	5%	-6%
CCOc1ccc2nc(N(Cc3cccnc3)C(=O)c3cccs3)sc2c1	nt	nt	nt	nt	nt	10%	7%	-19%
COc1ccccc1CNC(=O)C1CN(C2CCCCC2)C(=O)N1 (centres undefined)	nt	-10%[172 µM]	nt	-24%[138 µM]	i	nt	nt	nt
COc1cccc(-c2cc(C(=O)NCc3nc(-c4ccccc4)n[nH]3)[nH]n2)c1	14µM*	?	2%	?	-2%	19%	11%	?
CC(C)Oc1ccc(C(=O)Nc2ccc(-c3nc4ccccc4s3)cc2)cc1	nt	nt	nt	nt	nt	18%	10%	4%
O=C(c1ccc(Cl)cc1)N1CC2(CCN(CC3CCCCC3)CC2)Cc2ccccc21	nt	?	nt	?	i	nt	nt	nt
